Measured potencies and affinities stand elsewhere. Records with an inconclusive call do not appear. Active and inactive are the calls of the source. Rule as the data show it: inconclusive = activity change below about -55%; inactive = above that.
Assay: intracellular Trypanosoma cruzi inhibitors in host cells – cell-based, plate reader, cherry-pick samples, set 3, dose response (AID 651818)

| Compound | outcome |
| --- | --- |
| C[C@H](CO)N1C[C@H](C)[C@H](CN(C)C(=O)NC2CCCCC2)Oc2c(NS(=O)(=O)c3ccc(F)cc3)cccc2C1=O | inactive |
| C[C@H](CO)N1C[C@H](C)[C@H](CN(C)C(=O)Nc2ccccc2)Oc2c(NC(=O)Nc3ccc(C(F)(F)F)cc3)cccc2C1=O | inactive |
| COc1ccc(NC(=O)N(C)C[C@H]2Oc3c(NC(=O)C4CCCCC4)cccc3C(=O)N([C@H](C)CO)C[C@@H]2C)cc1 | inactive |
| Cc1cc(C(=O)Nc2cccc3c2O[C@@H](CN(C)C(=O)Nc2ccccc2)[C@@H](C)CN([C@H](C)CO)C3=O)n(C)n1 | inactive |
| C[C@H](CO)N1C[C@H](C)[C@@H](CN(C)C(=O)Nc2ccc3c(c2)OCO3)Oc2c(NC(=O)C3CCOCC3)cccc2C1=O | inactive |
| C[C@H](CO)N1C[C@H](C)[C@H](CN(C)S(C)(=O)=O)Oc2c(NS(=O)(=O)c3ccc(Cl)cc3)cccc2C1=O | inactive |
| CC(C)NC(=O)N(C)C[C@@H]1Oc2c(NS(=O)(=O)c3ccc(F)cc3)cccc2C(=O)N([C@H](C)CO)C[C@@H]1C | inactive |
| CNC[C@H]1Oc2c(NS(=O)(=O)c3cccs3)cccc2C(=O)N([C@@H](C)CO)C[C@@H]1C | inactive |
| Cc1noc(C)c1S(=O)(=O)Nc1cccc2c1O[C@@H](CN(C)CC1CC1)[C@@H](C)CN([C@H](C)CO)C2=O | inactive |
| C[C@@H]1CN([C@@H](C)CO)C(=O)c2cccc(N(C)C)c2O[C@H]1CN(C)Cc1ccc2c(c1)OCO2 | inactive |
| C[C@H](CO)N1C[C@H](C)[C@@H](CN(C)C(=O)Nc2ccc(C(F)(F)F)cc2)Oc2c(NS(=O)(=O)c3ccc(Cl)cc3)cccc2C1=O | inactive |
| C[C@@H]1CN([C@H](C)CO)C(=O)c2cccc(NS(=O)(=O)c3cn(C)cn3)c2O[C@@H]1CN(C)Cc1ccncc1 | inactive |
| CC(C)NC(=O)Nc1cccc2c1O[C@H](CN(C)Cc1ccc3c(c1)OCO3)[C@@H](C)CN([C@H](C)CO)C2=O | inactive |
| C[C@@H]1CN([C@@H](C)CO)C(=O)c2cccc(NC(=O)c3cnccn3)c2O[C@H]1CN(C)CC1CC1 | inactive |
| C[C@@H]1CN([C@@H](C)CO)C(=O)c2cccc(NS(=O)(=O)c3cn(C)cn3)c2O[C@H]1CN(C)C(=O)Nc1ccc(F)cc1 | inactive |
| COc1ccc(S(=O)(=O)N(C)C[C@H]2Oc3c(NS(=O)(=O)c4ccc(F)cc4)cccc3C(=O)N([C@H](C)CO)C[C@H]2C)cc1 | inactive |
| C[C@H](CO)N1C[C@H](C)[C@@H](CN(C)S(=O)(=O)c2ccc(F)cc2)Oc2c(NC(=O)c3cnccn3)cccc2C1=O | inactive |
| C[C@@H]1CN([C@@H](C)CO)C(=O)c2cccc(NS(=O)(=O)c3cn(C)cn3)c2O[C@H]1CN(C)C(=O)Nc1ccc2c(c1)OCO2 | inactive |
| CC(C)NC(=O)Nc1cccc2c1O[C@@H](CN(C)Cc1ccc(C(F)(F)F)cc1)[C@@H](C)CN([C@H](C)CO)C2=O | inactive |
| Cc1noc(C)c1NC(=O)N(C)C[C@@H]1Oc2c(NC(=O)NC3CCCCC3)cccc2C(=O)N([C@@H](C)CO)C[C@@H]1C | inactive |
| C[C@H](CO)N1C[C@H](C)[C@@H](CN(C)S(=O)(=O)c2ccc(F)cc2)Oc2c(NC(=O)C3CCOCC3)cccc2C1=O | inactive |
| C[C@@H]1CN([C@@H](C)CO)C(=O)c2cccc(NC(=O)c3ccncc3)c2O[C@@H]1CN(C)C | inactive |

Source: PubChem BioAssay AID651818 (Broad Institute, 2012)
